# Measurements: PubChem BioAssay
# “And” between values parts separate entries of the source, which are not always exact repeats. Equal entries are not always repeated. For some assays here: Measured potencies and affinities stand elsewhere. The source made the active and inactive calls.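 How the source made its calls, unless noted: active means luciferase signal above three times the same-plate solvent-only control wells; inactive means the rest.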
# Experiments:
# [1] = EMT-state selective cytotoxicity in co-culture – imaging, PC-3E GFP, TEM4-18 mCherry, primary screen (AID 1345086;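 active means compounds killing one labelled cell type while sparing the other, by normalised counts and ratio limits, not self-fluorescent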;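 on all read-outs here: cells exposed to compound for 72 h before imaging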;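 on red/green cell ratio (normalised): normalised mesenchymal count divided by normalised epithelial count so high means epithelial killing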); conditions: PC-3E GFP / TEM4-18 mCherry co-culture, imaging cell counts, at 1 µM; for red/green cell ratio (normalised): actives lie on both sides, counts scaled to control wells, 1 = unselective
# [2] = target: Mitogen-activated protein kinase 7 (Homo sapiens) (UniProt Q13164); assay: Gal4-ERK5 driven luciferase induction – cell-based, HTS, primary screen (AID 1508626); conditions: HeLa Gal4-ERK5 transactivation, 18 h, at 5 µM, stronger effect = higher value;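 further: luciferase driven by Gal4-ERK5 fusion binding five Gal4 sites before minimal TATA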
# [3] = blockers of polyQ-driven CASP3 activation – cell-based (AID 1583); conditions: polyglutamine-induced caspase-3 activation, cell assay; stronger effect = higher value;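 tested at 10 µM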
# [4] = yeast 75Q aggregation reduction – 75Q-TubU reporter (AID 1593); conditions: Yeast 75Q polyglutamine aggregation reporter
# [5] = restoration of touch response, mutant HTT neurons – whole organism, C. elegans mechanosensory neurons, N-terminal huntingtin (AID 1599); conditions: C. elegans polyQ-huntingtin mechanosensory neurons, stronger effect = higher value
# [6] = blockers of cytochrome c efflux from mitochondria – biochemical, purified mitochondria (AID 1603); conditions: stronger effect = lower value;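 further: mouse liver mitochondria challenged with calcium chloride; signal normalized to the plate average as 100%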
# [7] = polyglutamine aggregate formation blockers (AID 1604); conditions: polyglutamine-induced protein aggregation inhibition assay; stronger effect = higher value; tested at 2.5 µM
# [8] = glutamate transport activators, MN-1 cells, MN-1 cell line (AID 1612); conditions: MN-1 motor neuron cells, stronger effect = higher value;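 further: tested at 1 µM final; 0% = mean of DMSO vehicle wells on each plate; positive means more glutamate uptake than control and negative means less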
# [9] = GFP-Q80 aggregate reduction, neuronal-like cells, cell-based, NGF-treated PC12, GFPQ80 (AID 1614); conditions: PC12 NGF-treated GFP-polyQ80 inclusion reduction;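 further: lower means fewer inclusions and 0 means no inclusions at all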
# [10] = 75Q-TubH aggregate inhibition, S. cerevisiae, yeast (AID 1616); conditions: S. cerevisiae 75Q-TubH polyglutamine aggregation suppression; stronger effect = higher value
# [11] = measured here: epithelial PC-3E GFP cell survival
# [12] = measured here: mesenchymal TEM4-18 mCherry cell survival
# Chain of Mitogen-activated protein kinase 7 (Homo sapiens) (Q13164 whole entry, looked up, the tested form may be a part): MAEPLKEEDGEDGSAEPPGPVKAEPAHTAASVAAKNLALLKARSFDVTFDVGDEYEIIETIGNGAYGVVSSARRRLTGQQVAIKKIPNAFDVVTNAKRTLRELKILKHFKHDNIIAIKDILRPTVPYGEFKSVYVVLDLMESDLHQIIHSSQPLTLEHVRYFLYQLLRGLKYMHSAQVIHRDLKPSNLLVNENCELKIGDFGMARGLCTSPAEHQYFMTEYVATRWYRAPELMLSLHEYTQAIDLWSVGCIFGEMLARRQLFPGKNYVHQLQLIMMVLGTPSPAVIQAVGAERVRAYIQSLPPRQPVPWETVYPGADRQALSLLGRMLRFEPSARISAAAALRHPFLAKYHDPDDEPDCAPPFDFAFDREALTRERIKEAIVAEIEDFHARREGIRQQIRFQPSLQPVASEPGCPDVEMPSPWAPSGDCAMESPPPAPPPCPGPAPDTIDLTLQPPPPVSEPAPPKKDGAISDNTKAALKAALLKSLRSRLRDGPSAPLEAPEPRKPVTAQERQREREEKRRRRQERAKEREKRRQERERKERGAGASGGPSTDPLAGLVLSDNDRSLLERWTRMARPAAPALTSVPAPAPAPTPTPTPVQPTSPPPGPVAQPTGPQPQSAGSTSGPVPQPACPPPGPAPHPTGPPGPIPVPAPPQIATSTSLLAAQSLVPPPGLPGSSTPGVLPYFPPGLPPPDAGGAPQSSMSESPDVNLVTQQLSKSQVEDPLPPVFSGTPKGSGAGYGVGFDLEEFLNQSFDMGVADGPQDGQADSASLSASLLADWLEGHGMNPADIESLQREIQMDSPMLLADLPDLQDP
compound,measurement,setting,value
COc1ccc([C@@H](C)C(=O)c2ccc(O)cc2O)cc1,red/green cell ratio (normalised),[1],1.1 (inactive)
same,normalised cell number,[1]; [11],0.96
same,normalised cell number,[1]; [12],1.05
same,luciferase signal,[2],20 AU (inactive)
O=c1cc(-c2ccccc2O)oc2cc(O)ccc12,red/green cell ratio (normalised),[1],1 (inactive)
same,normalised cell number,[1]; [11],0.97
same,normalised cell number,[1]; [12],0.97
same,luciferase signal,[2],112 AU (inactive)
C=CCS(=O)C[C@H](N)C(=O)O (some centres not stated),red/green cell ratio (normalised),[1],0.94 (inactive)
same,normalised cell number,[1]; [11],1.04
same,normalised cell number,[1]; [12],0.98
same,luciferase signal,[2],128 AU (inactive)
CNc1ccccc1C(=O)N1CCc2c([nH]c3ccccc23)C1=O,red/green cell ratio (normalised),[1],1.01 (inactive)
same,normalised cell number,[1]; [11],0.95
same,normalised cell number,[1]; [12],0.96
same,luciferase signal,[2],56 AU (inactive)
O=C(O)c1ccc2c(c1)OCO2,red/green cell ratio (normalised),[1],1.05 (inactive)
same,normalised cell number,[1]; [11],1
same,normalised cell number,[1]; [12],1.05
same,luciferase signal,[2],48 AU (inactive)
COc1cc(OC)c(C(C)=O)c(O)c1C,red/green cell ratio (normalised),[1],0.96 (inactive)
same,normalised cell number,[1]; [11],0.98
same,normalised cell number,[1]; [12],0.94
same,luciferase signal,[2],32 AU (inactive)
COc1ccc(-c2oc3cc(OC)c(OC)c(OC)c3c(=O)c2OC)cc1OC,red/green cell ratio (normalised),[1],1.2 (inactive)
same,normalised cell number,[1]; [11],0.9
same,normalised cell number,[1]; [12],1.08
same,luciferase signal,[2],32 AU (inactive)
CC(=O)OCC(=O)[C@@]1(O)CCC2C3CCC4=CC(=O)C=C[C@]4(C)[C@@]3(F)[C@@H](O)C[C@@]21C (some centres not stated),red/green cell ratio (normalised),[1],0.75 (inactive)
same,normalised cell number,[1]; [11],1.27
same,normalised cell number,[1]; [12],0.95
same,luciferase signal,[2],76 AU (inactive)
O=C(O)/C=C/C=C/c1ccccc1,red/green cell ratio (normalised),[1],1.01 (inactive)
same,normalised cell number,[1]; [11],0.93
same,normalised cell number,[1]; [12],0.93
same,luciferase signal,[2],64 AU (inactive)
C=CC(C1=CC(=O)C=CC1=O)c1ccccc1 (configuration not stated),red/green cell ratio (normalised),[1],0.88 (inactive)
same,normalised cell number,[1]; [11],1.13
same,normalised cell number,[1]; [12],1
same,luciferase signal,[2],64 AU (inactive)
O=c1cccc2ccc(O)c(O)c2c1O,red/green cell ratio (normalised),[1],1.04 (inactive)
same,normalised cell number,[1]; [11],0.98
same,normalised cell number,[1]; [12],1.02
same,luciferase signal,[2],44 AU (inactive)
COc1ccc(-c2cc(=O)c3c(O)c(OC)c(OC)c(OC)c3o2)cc1OC,red/green cell ratio (normalised),[1],1.15 (inactive)
same,normalised cell number,[1]; [11],0.95
same,normalised cell number,[1]; [12],1.09
same,luciferase signal,[2],112 AU (inactive)
COc1ccc(-c2cc(=O)c3c(O)cc(OC)c(OC)c3o2)c(OC)c1,red/green cell ratio (normalised),[1],1.02 (inactive)
same,normalised cell number,[1]; [11],0.97
same,normalised cell number,[1]; [12],0.99
same,luciferase signal,[2],108 AU (inactive)
CC1(C)CC[C@]2(C(=O)O)CC[C@]3(C)C(=CCC4[C@@]5(C)CC[C@@H](O)C(C)(C)C5CC[C@]43C)C2C1 (some centres not stated),red/green cell ratio (normalised),[1],1 (inactive)
same,normalised cell number,[1]; [11],0.94
same,normalised cell number,[1]; [12],0.95
same,luciferase signal,[2],16 AU (inactive)
Cc1c(S(=O)(=O)O)oc2c1C(=O)C(=O)c1c-2ccc2c1CCCC2(C)C,red/green cell ratio (normalised),[1],0.95 (inactive)
same,normalised cell number,[1]; [11],1.24
same,normalised cell number,[1]; [12],1.18
same,luciferase signal,[2],48 AU (inactive)
C=C[C@@]1(C)CC(=O)[C@@]2(O)[C@](C)(O1)[C@@H](O)[C@@H](O)C1C(C)(C)CC[C@H](O)[C@@]12C (some centres not stated),red/green cell ratio (normalised),[1],1.15 (inactive)
same,normalised cell number,[1]; [11],0.91
same,normalised cell number,[1]; [12],1.05
same,luciferase signal,[2],80 AU (inactive)
CC(=O)O[C@H]1CC[C@@]2(C)C(C[C@@H](OC(C)=O)[C@]3(C)C2CC[C@@]2(C)[C@H](c4ccoc4)OC(=O)[C@H]4O[C@]423)C1(C)C (some centres not stated),red/green cell ratio (normalised),[1],1.12 (inactive)
same,normalised cell number,[1]; [11],1
same,normalised cell number,[1]; [12],1.12
same,luciferase signal,[2],60 AU (inactive)
O=c1cc(-c2ccc(O)cc2)oc2cc(O)ccc12,red/green cell ratio (normalised),[1],0.77 (inactive)
same,normalised cell number,[1]; [11],1.28
same,normalised cell number,[1]; [12],0.98
same,luciferase signal,[2],180 AU (active)
CC(=O)O[C@H]1CC[C@@]2(C)C(C[C@@H](OC(C)=O)[C@@]3(C)C4=CC(=O)O[C@@H](c5ccoc5)[C@]4(C)CCC23)C1(C)C (some centres not stated),red/green cell ratio (normalised),[1],0.88 (inactive)
same,normalised cell number,[1]; [11],0.93
same,normalised cell number,[1]; [12],0.82
same,luciferase signal,[2],28 AU (inactive)
C=CCCCCCCCCCCCc1ccco1,red/green cell ratio (normalised),[1],1.12 (inactive)
same,normalised cell number,[1]; [11],0.9
same,normalised cell number,[1]; [12],1.01
same,luciferase signal,[2],112 AU (inactive)
O=c1cc(-c2ccc(O)cc2)oc2ccc(O)cc12,red/green cell ratio (normalised),[1],1 (inactive)
same,normalised cell number,[1]; [11],0.97
same,normalised cell number,[1]; [12],0.97
same,luciferase signal,[2],52 AU (inactive)
COc1ccc(/C=C/C(=O)c2cc(O)ccc2O)cc1,red/green cell ratio (normalised),[1],0.92 (inactive)
same,normalised cell number,[1]; [11],1.12
same,normalised cell number,[1]; [12],1.03
same,luciferase signal,[2],80 AU (inactive)
C#CCCCCCCCCCCCc1ccco1,red/green cell ratio (normalised),[1],0.97 (inactive)
same,normalised cell number,[1]; [11],1.01
same,normalised cell number,[1]; [12],0.98
same,luciferase signal,[2],148 AU (inactive)
CC1=CC(=O)C2C(C)(C)CCC[C@]2(C)[C@@]1(O)CCc1ccoc1 (some centres not stated),red/green cell ratio (normalised),[1],1.02 (inactive)
same,normalised cell number,[1]; [11],0.94
same,normalised cell number,[1]; [12],0.96
same,luciferase signal,[2],128 AU (inactive)
COc1cc(OC)c2c(=O)c(O)c(-c3ccc(OC)c(OC)c3)oc2c1,red/green cell ratio (normalised),[1],0.83 (inactive)
same,normalised cell number,[1]; [11],1.23
same,normalised cell number,[1]; [12],1.02
same,luciferase signal,[2],64 AU (inactive)
COc1ccc(/C=C/C(=O)O)cc1OC,red/green cell ratio (normalised),[1],0.97 (inactive) and 0.98 (inactive)
same,normalised cell number,[1]; [11],0.93 and 1
same,normalised cell number,[1]; [12],0.91 and 0.98
same,luciferase signal,[2],52 AU (inactive) and 80 AU (inactive)
CC(=O)O[C@H]1C[C@@H](OC(C)=O)C(C)(C)C2C[C@@H](O)[C@]3(C)C(CC[C@@]4(C)[C@H](c5ccoc5)OC(=O)[C@H]5O[C@]543)[C@]21C (some centres not stated),red/green cell ratio (normalised),[1],0.99 (inactive)
same,normalised cell number,[1]; [11],0.87
same,normalised cell number,[1]; [12],0.86
same,luciferase signal,[2],28 AU (inactive)
O=c1ccn([C@@H]2O[C@H](COP(=O)(O)OP(=O)(O)OP(=O)(O)O)[C@@H](O)[C@H]2O)c(=O)[nH]1,inhibition,[3],-7.02%
same,score,[4],1.5
same,rescue above control,[5],2.48
same,cytochrome c release ratio,[6],0.87
same,inhibition of aggregation,[7],60.6%
same,glutamate uptake change,[8],11.8%
same,inclusion score,[9],2
same,aggregation suppression score,[10],1.14
same,red/green cell ratio (normalised),[1],1.18 (inactive)
same,normalised cell number,[1]; [11],0.94
same,normalised cell number,[1]; [12],1.1
same,luciferase signal,[2],36 AU (inactive)
COc1cc2oc3cc(OC)c(OC)c(CC=C(C)C)c3c(=O)c2c(OC)c1CC=C(C)C,red/green cell ratio (normalised),[1],0.95 (inactive)
same,normalised cell number,[1]; [11],1.02
same,normalised cell number,[1]; [12],0.97
same,luciferase signal,[2],164 AU (inactive)
CC1(C)C(=O)C=C[C@@]2(C)C1CC(=O)[C@]1(C)C2CC[C@@]2(C)[C@H](c3ccoc3)OC(=O)[C@H]3O[C@]321 (some centres not stated),red/green cell ratio (normalised),[1],1.47 (inactive)
same,normalised cell number,[1]; [11],0.82
same,normalised cell number,[1]; [12],1.21
same,luciferase signal,[2],16 AU (inactive)
COc1cc2oc3cc(OC)c(OC)c(CC=C(C)C)c3c(=O)c2c(O)c1CC=C(C)C,red/green cell ratio (normalised),[1],0.97 (inactive)
same,normalised cell number,[1]; [11],1
same,normalised cell number,[1]; [12],0.97
same,luciferase signal,[2],72 AU (inactive)
CC(=O)Oc1cc(C)c2c(c1C(OC(C)=O)OC(C)=O)Oc1c(c(C)c(OC(C)=O)c3c1C(OC(C)=O)OC3=O)OC2=O (configuration not stated),red/green cell ratio (normalised),[1],0.89 (inactive)
same,normalised cell number,[1]; [11],1.03
same,normalised cell number,[1]; [12],0.92
same,luciferase signal,[2],124 AU (inactive)
COc1ccc(-c2coc3c(O)c(O)c(OC)cc3c2=O)cc1,red/green cell ratio (normalised),[1],0.97 (inactive)
same,normalised cell number,[1]; [11],1.12
same,normalised cell number,[1]; [12],1.09
same,luciferase signal,[2],88 AU (inactive)
O=c1cc(-c2ccccc2)oc2cccc(O)c12,red/green cell ratio (normalised),[1],0.94 (inactive)
same,normalised cell number,[1]; [11],1.1
same,normalised cell number,[1]; [12],1.03
same,luciferase signal,[2],104 AU (inactive)
COC1=CC(=O)C(O)=C/C1=C\C=C\c1ccccc1,red/green cell ratio (normalised),[1],1.11 (inactive)
same,normalised cell number,[1]; [11],0.95
same,normalised cell number,[1]; [12],1.06
same,luciferase signal,[2],12 AU (inactive)
CC1(C)C(=O)[C@@H]2C[C@@]3(O)C4=CC(=O)O[C@@H](c5ccoc5)[C@]4(C)CCC3C(C)(C2=O)[C@H]1CC(=O)O (some centres not stated),red/green cell ratio (normalised),[1],1 (inactive)
same,normalised cell number,[1]; [11],1.01
same,normalised cell number,[1]; [12],1.01
same,luciferase signal,[2],20 AU (inactive)
